This is part of a sample that, as a whole, favours compounds with a hit. Of some 79,000 tested, about 15% had one in any assay. Rule as the data show it: active = growth inhibition above about 70%; inactive = the rest.
Columns and labels:
[1] = NCI Yeast Anticancer Drug Screen. Data for the rad50 strain (AID 155);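 also: 0% = growth of vehicle-only cultures of the same strain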; details: S. cerevisiae rad50 strain growth inhibition; at 50.0 µM; hits give high values
In short: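 DNA repair mutant yeast, compound exposure, growth read-out; inhibition is taken relative to vehicle.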

[2] = NCI Yeast Anticancer Drug Screen. Data for the mec2-1 strain (AID 157); details: S. cerevisiae mec2-1 strain, at 50.0 µM, hits give high values
In short: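 Strain: mec2-1 (DNA repair/cell cycle alteration). Compound exposure, then growth measured; inhibition expressed relative to vehicle.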

[3] = NCI Yeast Anticancer Drug Screen. Data for the sgs1 mgt1 strain (AID 161);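 also: 0% = growth of cultures given vehicle only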; details: S. cerevisiae sgs1 mgt1 strain, at 50.0 µM, hits give high values
In short: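 Genetically altered yeast, compound exposure, growth inhibition relative to vehicle.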

[4] = NCI Yeast Anticancer Drug Screen. Data for the cln2 rad14 strain (AID 165);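 also: 0% = growth equal to vehicle treated cultures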; details: S. cerevisiae cln2 rad14 strain, at 50.0 µM, hits give high values
In short: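 Compounds are applied to the cln2 rad14 yeast strain, and growth is then compared with that of vehicle-treated cultures to give inhibition.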

[5] = NCI Yeast Anticancer Drug Screen. Data for the bub3 strain (AID 167); details: S. cerevisiae bub3 mutant strain, at 50.0 µM, hits give high values
In short: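 In this screen, a yeast mutant lacking normal mitotic checkpoint function is challenged with compound. Relative growth versus vehicle gives the inhibition value.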

[6] = NCI Yeast Anticancer Drug Screen. Data for the mlh1 rad18 strain (AID 175); details: S. cerevisiae mlh1 rad18 strain growth inhibition; at 50.0 µM; hits give high values
In short: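 Read-out is yeast growth inhibition, calculated against vehicle-only controls. The compound was applied to a strain engineered with DNA damage repair alterations.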

Measured: growth inhibition

NC(=O)C(c1ccccc1)c1ccnc2ccccc12 (stereo unspecified)
inactive: [1] 2.05% | [2] 4.5% | [3] 7.9% | [4] 8.05% | [5] 20.4% | [6] -21.2%

CN(C)S(=O)(=O)Oc1ccccc1N
inactive: [1] 5.9% | [2] -4.5% | [3] 20.9% | [4] 18.7% | [5] -5.15% | [6] 15.8%

O=C1NS(=O)(=O)c2cc(Cl)ccc21
inactive: [1] -34.3% | [2] -22.1% | [3] -23.8% | [4] -18.4% | [5] -1.85% | [6] -12.8%

CCCCCCCCCCCCCCCCCCCC/C=C/C1CC(=O)OC1=O (stereo unspecified)
inactive: [1] -4.8% | [2] -6% | [3] 16.9% | [4] 26.8% | [5] 16.9% | [6] 7.1%

CC12CCC(=O)C=C1CCC1C2CCC2(C)C(C(=O)Cn3c(=O)[nH]cc(F)c3=O)CCC12 (stereo unspecified)
inactive: [1] 19.9% | [2] 1.85% | [3] 25.9% | [4] 8.85% | [5] 6.55% | [6] 11%

O=c1ccc2ccc(O)c(O)c2o1
inactive: [1] -10.9% | [2] -5.3% | [3] 12.9% | [4] 18.1% | [5] 30.7% | [6] 1.5%

Cc1nc2ccccc2nc1CCO
inactive: [1] -12.7% | [2] -0.15% | [3] -3.85% | [4] -24.2% | [5] -24.8% | [6] -8.8%

Fc1nc(F)nc(-c2c3ccccc3c3n2CCS3)n1
inactive: [1] 1.65% | [2] 14.1% | [3] 9.1% | [4] 15.3% | [5] 4.7% | [6] 7.2%

COc1ccc2c(c1)CN(Cc1ccccc1)CO2
inactive: [1] 3.85% | [2] -3.4% | [3] 6% | [4] -17.4% | [5] 13% | [6] 11.7%

COc1ccc2c(O)cc(C(=O)O)c(-c3ccccc3)c2c1
inactive: [1] -4.7% | [2] -12.8% | [3] -3.95% | [4] -17.5% | [5] 5.05% | [6] -22.6%

CN=NNc1ccc(C(=O)NC(C)C)cc1
inactive: [1] -3.65% | [2] -2% | [3] -8.2% | [4] -1.15% | [5] -13.7% | [6] -14.7%

CC12CCc3ccccc3C1=NNC(=O)C2 (stereo unspecified)
inactive: [1] -3.2% | [2] -7.55% | [3] 19.6% | [4] -6.45% | [5] -5.85% | [6] -6.15%

NC(=S)N/N=C(\Cc1nc2ccc(Cl)cc2[nH]c1=O)C(=O)Nc1ccc(Cl)cc1
inactive: [1] -17.9% | [2] 2.35% | [3] -23.9% | [4] -10.2% | [5] -15.4% | [6] -9.05%

CCCCCCCC/C=C\CCCCCCC(F)C(=O)O (stereo unspecified)
inactive: [1] 25.4% | [2] 4.55% | [3] 16.2% | [4] 6.1% | [5] -11.8% | [6] -43%

CCN(CC)CCOc1ccc(OC)cc1
inactive: [1] -8.7% | [2] -0.6% | [3] -9.55% | [4] -35.2% | [5] -5.2% | [6] -0.8%

CCC(Nc1ncnc2nc[nH]c12)C(=O)O (stereo unspecified)
inactive: [1] -7.5% | [2] -14.2% | [3] -17.4% | [4] -20.4% | [5] -23.6% | [6] 14%

CCCCCCCCCCCCCCCCCC[N+](CCCC)(CCCC)CCCCCCCCCCCCCCCCCC (tested in a mixture with another compound)
inactive: [1] 3.45% | [2] 7.25% | [3] 1.7% | [4] -10% | [5] 1.5% | [6] 4.3%

CCOC(=O)Cc1c(C)cc(C)cc1C
inactive: [1] 18.9% | [2] -6.3% | [3] -10.4% | [4] 3.35% | [5] 15.7% | [6] 10.4%

COc1ccc([C@H]2CC3C(=O)N(c4ccc(OC)cc4)C(=O)C3c3[nH]c4ccccc4c32)cc1 (stereo partly specified)
inactive: [1] -10.1% | [2] -2.95% | [3] -1.05% | [4] -64.2% | [5] -16.4% | [6] -16.9%

CC1(C)OCC(C2OC(C)(C)OC2C(CO)Nc2ccc([N+](=O)[O-])cc2[N+](=O)[O-])O1 (stereo unspecified)
inactive: [1] 53% | [2] 21.4% | [3] 59.1% | [4] 41.4% | [5] 11.2% | [6] 49.1%

Cc1ccc(NC(=O)C(=O)Cc2cccc[n+]2[O-])cc1C
inactive: [1] 25.4% | [2] 13.1% | [3] -4.1% | [4] 12.2% | [5] 9.05% | [6] -6.1%

c1ccc2c(c1)CCC/C2=N\OCC1CO1 (stereo unspecified)
inactive: [1] -7.5% | [2] -28.4% | [3] -35.2% | [4] -3.1% | [5] -33.1% | [6] 7.05%

COc1cc(/C=C/c2ccc([N+](=O)[O-])cc2[N+](=O)[O-])ccc1O
inactive: [1] 24.3% | [2] 8.5% | [3] 28.6% | [4] 19.1% | [5] 9.25% | [6] 25.9%

CC(C)(c1ccsc1)c1sccc1C(=O)O
inactive: [1] -4.7% | [2] 2.95% | [3] 8.55% | [4] -19.4% | [5] -2.95% | [6] 16.2%

C=CC12c3c4cc(OC)cc3OC1C(O)CCC2CC4 (stereo unspecified)
inactive: [1] -8.05% | [2] 8.85% | [3] -6.2% | [4] 9.85% | [5] 4.5% | [6] 5.65%

COc1ccc(-c2cc3cc(CCCOC4OC(COC5OCC(O)C(O)C5O)C(O)C(O)C4O)cc(OC)c3o2)cc1OC (stereo unspecified)
inactive: [1] 31% | [2] 17.4% | [3] 34.6% | [4] 23.8% | [5] 8.8% | [6] 23.4%

NC(=O)CCP(=O)(CCC(N)=O)CCC(N)=O
inactive: [1] 3.8% | [2] -2.3% | [3] 1.2% | [4] 0.8% | [5] -2.95% | [6] 2.4%

NC(Cc1ccccc1)C(=O)Nc1ccccc1 (stereo unspecified)
inactive: [1] 18.3% | [2] -16% | [3] -7.3% | [4] 13.3% | [5] -22.1% | [6] 10.5%

Nc1nc([O-])c([I+]c2ccccc2)c(=O)[nH]1
inactive: [1] -17.5% | [2] -11.8% | [3] 3.7% | [4] -8.5% | [5] 0.15% | [6] -6.45%

O=C(N/N=C/c1ccccc1F)c1ccncc1
inactive: [1] 1.1% | [2] 5% | [3] -0.95% | [4] -24.4% | [5] -7.65% | [6] 23.9%

CCN(CC)CCNc1c2ccc(Cl)cc2nc2c1c(C)nn2C
inactive: [1] -7.05% | [2] 9.15% | [3] 18.9% | [4] 21% | [5] 33.1% | [6] 6.95%

CO[Si](CCCN)(OC)OC
inactive: [1] -0.65% | [2] -44.8% | [3] -13.4% | [4] -8.7% | [5] 11.8% | [6] 35.9%

Clc1ccc(C(=C=C(c2ccccc2)c2ccccc2)c2ccc(Cl)cc2)cc1
inactive: [1] 33.7% | [2] 13.8% | [3] -4.4% | [4] 20.7% | [5] 5.55% | [6] 25.9%

CC(C)OP(=O)(OC(C)C)C1C(P(=O)(OC(C)C)OC(C)C)C(F)(F)C1(F)F (stereo unspecified)
inactive: [1] 11.4% | [2] 10.9% | [3] -7.35% | [4] -2.65% | [5] -2% | [6] 14.3%

O=C(NCC1(c2ccc3c(c2)OCO3)OCCO1)c1ccccc1[N+](=O)[O-]
inactive: [1] 20% | [2] -4.1% | [3] -2.1% | [4] -42.6% | [5] -5.75% | [6] 2.6%

CC(C)(c1ccc(O)c([N+](=O)[O-])c1)c1ccc(O)c([N+](=O)[O-])c1
inactive: [1] -2.65% | [2] -2.75% | [3] -4.6% | [4] -26.4% | [5] -2.9% | [6] 7.2%

C[C@]12C(=O)OC[C@H](c3ccccc3)N1C(=O)N(Cc1ccccc1)[C@@H]2CO
inactive: [1] -27.8% | [2] -26.1% | [3] -17.6% | [4] 1.6% | [5] 17.1% | [6] -9.5%

O=[N+]([O-])c1ccc2c(Cl)[nH]nc2c1
inactive: [1] 35.1% | [2] 27.6% | [3] 29.8% | [4] 30.8% | [5] 39% | [6] 23.9%

O=C1NC(=O)C(c2ccc(Cl)cc2)(c2cccc(Cl)c2)N1 (stereo unspecified)
inactive: [1] 11.1% | [2] -16.5% | [3] 18.3% | [4] -11.8% | [5] 5.9% | [6] -5.9%

CC1CCN(C(=O)c2cc(Nc3ccnc4cc(Cl)ccc34)ccc2O)CC1
inactive: [1] -2.05% | [2] -3.4% | [3] -6.65% | [4] -4.35% | [5] -3.9% | [6] 7.6%

NC(=O)COc1ccc(Cl)cc1Cl
inactive: [1] 16.6% | [2] -0.5% | [3] 28.4% | [4] -0.4% | [5] 5.7% | [6] 20%

Source: PubChem BioAssay (NCI)
